# Inconclusive results are not listed. Calls of active or inactive are those of the source. Rule for the calls, unless noted: active = hit-call score of the fitted dose curve at least 0.9, where 1 is the maximum; inconclusive = response in the unintended direction; inactive = score below 0.9.
# Tests used:
# [1] = Tanguay_ZF_120hpf_PFIN_legacy: (Legacy) Oregon State University Tanguay Lab 120 Hour Post-fertilization zebrafish Assay for Pectoral Fin Malformation (AID 2283648);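 note: each larva judged yes or no for fin defect by brightfield with dead larvae skipped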
# Method in brief: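 Dechorionated Tropical 5D wild-type zebrafish embryos, one per well, statically exposed from 6 to 120 hpf at 28C with 0.64% DMSO final. Pectoral fin malformation scored present/absent by brightfield at 120 hpf; not scored in dead embryos.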
# [2] = Tanguay_ZF_120hpf_PIG_legacy: (Legacy) Oregon State University Tanguay Lab 120 Hour Post-fertilization zebrafish Assay for Pigmentation Malformation (AID 2283650)
# Method in brief: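 Dechorionated Tropical 5D wild-type embryos, one per well from 6 hpf, statically exposed at 28C in the dark until 120 hpf, 0.64% DMSO final. Pigmentation scored present/absent by brightfield microscopy; dead embryos not scored; fitted versus DMSO.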
# [3] = Tanguay_ZF_120hpf_CIRC_legacy: (Legacy) Oregon State University Tanguay Lab 120 Hour Post-fertilization zebrafish Assay for Circulatory Malformation (AID 2283651)
# Method in brief: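 Using wild-type Tropical 5D zebrafish, we exposed dechorionated embryos from 6 to 120 hpf in embryo medium with 0.64% DMSO. Circulatory defects were scored as present or absent; 5uM trimethyltin chloride served as positive control.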
# [4] = Tanguay_ZF_120hpf_SWIM_legacy: (Legacy) Oregon State University Tanguay Lab 120 Hour Post-fertilization zebrafish Assay for Swim Bladder Malformation (AID 2283654);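 note: swim bladder malformation in each larva scored yes or no under brightfield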
# Method in brief: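 Dechorionated wild-type Tropical 5D zebrafish embryos, one per well from 6 hpf, were statically exposed at 28C until 120 hpf in 0.64% DMSO. Swim bladder malformation scored as present/absent by brightfield microscopy; not scored in dead larvae.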
# [5] = Tanguay_ZF_120hpf_TRUN_legacy: (Legacy) Oregon State University Tanguay Lab 120 Hour Post-fertilization zebrafish Assay for Truncated Body (AID 2283655)
# Method in brief: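 Single dechorionated zebrafish embryos received test chemical from 6 hpf in 0.64% DMSO, kept at 28C. At 120 hpf, brightfield inspection noted any truncated body.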
# [6] = Tanguay_ZF_120hpf_TR_legacy: (Legacy) Oregon State University Tanguay Lab 120 Hour Post-fertilization zebrafish Assay for Touch Response (AID 2283667)
# Method in brief: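 Tropical 5D wild-type zebrafish embryos statically exposed to 120 hpf at 28°C, sealed and dark-covered, 0.64% DMSO final; touch response scored as present/absent by brightfield microscopy at 120 hpf. Trimethyltin chloride 5 uM positive control; dead embryos not scored.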
# [7] = CCTE_Padilla_ZF_144hpf_TERATOSCORE: (Legacy) CCTE's 144 Hour Post-fertilization zebrafish Assay Teratoscore, Padilla Lab (AID 2283679; active = hit-call score of the fitted dose curve at least 0.9, where 1 is the maximum; inactive = score below 0.9;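 for AC50: zebrafish embryos with chorions exposed by immersion from 6-8 hpf to 5 dpf with daily renewal; teratogenicity score from eye scoring of death hatching and malformations at 144 hpf; higher score means more developmental defects relative to DMSO baseline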)
# Method in brief: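 Larvae scored by eye at 144 hpf for death, hatching and malformations after a day in clean Hanks'. Before that, daily-renewed exposure at 80 uM (0.4% DMSO, 26C) from roughly 6-8 hpf through 5 dpf, 4 embryos per chemical.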
# [8] = STM_H9_OrnithineISnorm_perc: Stemina devTOX quickPredict H9 human embryonic stem cell (hESC)-based Assay for Ornithine (ORN) Metabolite Biomarker, Normalized (AID 2283712; active = hit-call score of the fitted dose curve at least 0.9, where 1 is the maximum; inactive = score below 0.9;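 note: ornithine released into spent medium during last day measured by mass spectrometry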)
# Method in brief: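 Cells: undifferentiated H9 hESC. Dosing: 72 h, media replaced every 24 h. Sample: final 24-h conditioned media, 40% acetonitrile. Read: UPLC-HRMS ornithine area vs 13C standard, % DMSO control.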
# [9] = STM_H9_CystineISnorm_perc: Stemina devTOX quickPredict H9 human embryonic stem cell (hESC)-based Assay for Cystine (CYSS) Metabolite Biomarker, Normalized (AID 2283713; active = hit-call score of the fitted dose curve at least 0.9, where 1 is the maximum; inactive = score below 0.9)
# Method in brief: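 Secreted cystine was measured by UPLC-HRMS in H9 hESC medium after 72h compound exposure with 24-hourly replenishment. Values are standard-normalized areas relative to 0.1% DMSO.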
# [10] = STM_H9_OrnCyssISnorm_ratio: Stemina devTOX quickPredict H9 human embryonic stem cell (hESC)-based Assay for Ornithine (ORN):Cystine (CYSS) Ratio (AID 2283714)
# Method in brief: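 Undifferentiated H9 hESCs exposed 72 h, media and compound replaced every 24 h; final 24-h conditioned media deproteinized and analysed by UPLC-HRMS against C13 spike-ins. Value is the internal-standard-normalized ORN/CYSS ratio versus 0.1% DMSO.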
# [11] = Tanguay_ZF_120hpf_ActivityScore_legacy: (Legacy) Oregon State University Tanguay Lab 120 Hour Post-fertilization zebrafish Assay Score for Activity (AID 2283742);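 for AC50: static exposure from 6 hpf until 120 hpf at 28 °C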
# Method in brief: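 Dechorionated Tropical 5D embryos, one per well from 6 hpf, statically exposed to 120 hpf at 28 °C in 0.64% DMSO. Mortality and malformations scored binary by brightfield microscopy; activity score combines 18 endpoints, fitted positively versus DMSO.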
# [12] = system: Thyroperoxidase (TPO), gene 54314; assay: CCTE_Simmons_AUR_rTPO: CCTE's Amplex UltraRed Assay for Thyroperoxidase (TPO) Inhibition, Simmons Lab (AID 2283662);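 note: potency for loss of signal meaning inhibition of peroxidase activity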
# Method in brief: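 Rat thyroid microsomes (5 ug protein) were incubated with test compound (8 concentrations, 5 nM–87.5 uM final, 0.5% DMSO), 25 uM Amplex UltraRed and 300 uM H2O2 in 200 mM phosphate buffer for 30 min at 37C in the dark; fluorescence read at 544/590 nm.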
# [13] = CCTE_Simmons_CellTiterGLO_HEK293T: Viability Assessment in CCTE's Assays for Thyroperoxidase (TPO) Inhibition, Simmons Lab (AID 2283665);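 for AC50: cells exposed to compound for 24 h before readout; actives reduce ATP signal below DMSO vehicle meaning cytotoxicity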
# Method in brief: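 Cytotoxicity counter-screen: human HEK293T cells in low-serum (1% FBS) medium receive test chemical, 5 nM to 87.5 uM final, for 24 h; ATP is quantified by luciferase luminescence.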
# [14] = CEETOX_H295R_MTT_cell_viability: Viability Assessment in the CeeTox HT-H295R MTT Assay (AID 2283718; active = hit-call score of the fitted dose curve at least 0.9, where 1 is the maximum; inactive = score below 0.9;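 for AC50: curve fitted both ways so AC50 may mark viability loss or gain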)
# Method in brief: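 Human H295R adrenal cells, prestimulated 48 h with 10 uM forskolin, were exposed 48 h to chemicals in 0.1% DMSO. Viability was measured in the same wells by MTT (0.5 mg/ml, 4 h, 37 C), absorbance 570/650 nm, as percent of controls.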
# [15] = system: Thyroperoxidase (TPO), gene 445522; assay: CCTE_Simmons_GUA_TPO: CCTE's Guaiacol Assay for Thyroperoxidase (TPO) Inhibition, Simmons Lab (AID 2283750)
# Method in brief: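 Porcine thyroid microsomes (25 ug) in 200mM potassium phosphate, preincubated 30 s at 37C with compound (8 concentrations, 5 nM–87.5 uM) and 35mM guaiacol; 1mM H2O2 starts reaction. Absorbance change at 450nm over first 80 s; loss of signal versus DMSO, three replicates.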
smiles,measurement,setting,value
O=C(O)C(Cl)Cl,outcome,[1],inactive
same,outcome,[2],inactive
same,outcome,[3],inactive
same,outcome,[4],inactive
same,outcome,[5],inactive
same,outcome,[6],inactive
same,outcome,[7],inactive
same,outcome,[8],inactive
same,outcome,[9],inactive
same,outcome,[10],inactive
same,outcome,[11],inactive
CC(C)(C)c1ccc(O)cc1,outcome,[1],inactive
same,AC50,[2],25.2 µM (active)
same,outcome,[3],inactive
same,outcome,[4],inactive
same,outcome,[5],inactive
same,AC50,[12],2.73 µM (active)
same,AC50,[13],57.4 µM (active)
same,outcome,[6],inactive
same,AC50,[7],57.8 µM (active)
same,AC50,[11],42.8 µM (active)
O=P(Oc1ccccc1)(Oc1ccccc1)Oc1ccccc1,outcome,[1],inactive
same,outcome,[2],inactive
same,outcome,[4],inactive
same,outcome,[5],inactive
same,outcome,[6],inactive
same,AC50,[7],6.17 µM (active)
same,outcome,[8],inactive
same,outcome,[9],inactive
same,outcome,[14],inactive
same,outcome,[11],inactive
CC(Cl)(Cl)C(=O)O,outcome,[1],inactive
same,outcome,[2],inactive
same,outcome,[3],inactive
same,outcome,[4],inactive
same,outcome,[5],inactive
same,outcome,[6],inactive
same,outcome,[11],inactive
CSC(C)(C)C=NO,outcome,[1],inactive
same,outcome,[2],inactive
same,outcome,[3],inactive
same,outcome,[4],inactive
same,outcome,[5],inactive
same,outcome,[6],inactive
same,outcome,[11],inactive
CC(Cc1ccc(OCC(=O)O)cc1)NCC(O)c1csc(C(F)(F)F)n1 (centres undefined),outcome,[1],inactive
same,outcome,[2],inactive
same,outcome,[3],inactive
same,outcome,[4],inactive
same,outcome,[5],inactive
same,outcome,[6],inactive
same,outcome,[11],inactive
CCOP(=S)(Oc1ccc([N+](=O)[O-])cc1)c1ccccc1 (centres undefined),outcome,[1],inactive
same,outcome,[3],inactive
same,outcome,[4],inactive
same,outcome,[5],inactive
same,AC50,[12],10.2 µM (active)
same,outcome,[13],inactive
same,outcome,[6],inactive
same,AC50,[7],1.19 µM (active)
same,outcome,[14],inactive
same,outcome,[11],inactive
CCCCN(CCCC)SN(C)C(=O)Oc1cccc2c1OC(C)(C)C2,outcome,[1],inactive
same,outcome,[2],inactive
same,outcome,[3],inactive
same,outcome,[4],inactive
same,outcome,[5],inactive
same,outcome,[6],inactive
same,AC50,[7],6.04 µM (active)
same,outcome,[11],inactive
O=[N+]([O-])c1ccc(Cl)c(Cl)c1,outcome,[1],inactive
same,outcome,[2],inactive
same,outcome,[3],inactive
same,outcome,[5],inactive
same,outcome,[6],inactive
same,outcome,[11],inactive
ClC(Cl)c1ccccc1,outcome,[1],inactive
same,outcome,[2],inactive
same,outcome,[3],inactive
same,outcome,[4],inactive
same,outcome,[5],inactive
same,outcome,[6],inactive
same,AC50,[7],14.7 µM (active)
same,outcome,[11],inactive
Cc1ccc([N+](=O)[O-])cc1C,outcome,[1],inactive
same,outcome,[2],inactive
same,outcome,[3],inactive
same,outcome,[5],inactive
same,outcome,[11],inactive
Nc1ccc2ccccc2c1,outcome,[1],inactive
same,AC50,[2],46.5 µM (active)
same,outcome,[3],inactive
same,outcome,[4],inactive
same,outcome,[5],inactive
same,AC50,[12],0.34 µM (active)
same,outcome,[13],inactive
same,AC50,[7],42.1 µM (active)
same,outcome,[8],inactive
same,outcome,[9],inactive
same,outcome,[10],inactive
same,AC50,[14],23.9 µM (active)
same,AC50,[11],36.8 µM (active)
CCOc1ccc(C(C)(C)COCc2cccc(Oc3ccccc3)c2)cc1,outcome,[1],inactive
same,outcome,[2],inactive
same,outcome,[3],inactive
same,outcome,[4],inactive
same,outcome,[5],inactive
same,outcome,[14],inactive
same,outcome,[11],inactive
CCC(C)(C)c1ccc(O)cc1,AC50,[1],22.2 µM (active)
same,AC50,[2],47.4 µM (active)
same,outcome,[3],inactive
same,AC50,[4],47.2 µM (active)
same,AC50,[5],31.6 µM (active)
same,AC50,[12],4.91 µM (active)
same,AC50,[13],28.1 µM (active)
same,AC50,[6],48.3 µM (active)
same,AC50,[7],14.2 µM (active)
same,AC50,[8],78.2 µM (active)
same,outcome,[9],inactive
same,AC50,[10],40.1 µM (active)
same,outcome,[14],inactive
same,AC50,[11],21.3 µM (active)
c1cc2c3c(cccc3c1)CC2,outcome,[1],inactive
same,outcome,[2],inactive
same,outcome,[3],inactive
same,outcome,[4],inactive
same,outcome,[6],inactive
same,outcome,[11],inactive
CCOS(=O)(=O)OCC,outcome,[1],inactive
same,outcome,[3],inactive
same,outcome,[4],inactive
same,outcome,[5],inactive
same,outcome,[6],inactive
same,outcome,[11],inactive
CCCN(CCC)c1c([N+](=O)[O-])cc(C(C)C)cc1[N+](=O)[O-],outcome,[1],inactive
CCCCN(CCCC)N=O,outcome,[1],inactive
Cc1cccc(N)c1,AC50,[15],8.25 µM (active)
c1ccc2c(c1)Nc1ccccc1S2,AC50,[15],100 µM (active)

# From PubChem BioAssay (EPA / NIEHS)
